The values below come from PubChem BioAssay AID449762 (Southern Research Specialized Biocontainment Screening …, 2010).

Hit rate of the full screen: of about 330,000 compounds, about 1,900 (0.58%) were called active. Not shown: some 4% with an inconclusive outcome. No stated cut-off is given here; in the data, inconclusive means inhibition above about 70% without an active follow-up result; inactive means below that. Only a sample is shown. Entries with a potency or affinity are not part of this list.

What is called inhibition is the drop in the measured response relative to a control, in per cent.

This assay is described as follows: M. tuberculosis growth inhibition, HTS (AID 449762).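 Further: bacterial growth assessed after seven days of incubation.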 The following applies: M. tuberculosis H37Rv growth inhibition, 7H9 media; at 25 µM; active compounds read high.
Consider `O=S(=O)(CCN1CCSCC1)c1ccc(Cl)cc1`, for which the inhibition was -12.2% (inactive). Take `CSCCC(NC(=O)COc1ccccc1)C(=O)N1CCN(C(C)=O)CC1` (stereo unspecified): the inhibition was 4.67% (inactive). For `Cc1ccc(NC(=O)c2c(C)nc3ccccn23)cc1C`, the inhibition is -2.44% (inactive). In the case of `Cc1nc2ccccn2c1C(=O)N/N=C/c1ccccc1`, the inhibition is -1.76% (inactive). Regarding `CCOC(=O)N1CCN(C(=O)COC(=O)Cc2ccc(OC)cc2)CC1`, the inhibition is -5.2% (inactive). As to `CC(C)CNC(=O)c1cccc(NC(=O)Cc2ccc(Cl)cc2)c1`, the inhibition is -1.92% (inactive). In the case of `CCc1nc(C)cn1S(=O)(=O)c1cc(F)ccc1OC` it was 0.63% (inactive); in that of `Cc1ccc(OS(=O)Nc2cccc3nccnc23)cc1` (stereo unspecified), 49% (inactive). With `Fc1ccc(Nc2cccc3nccnc23)cc1`, the inhibition was 7.88% (inactive). As for `CNC(=S)NNC(=O)c1cc(-c2cccnc2)nc2ccccc12`, the inhibition was -1.9% (inactive). Take `COc1ccc(NC(=O)COC(=O)CCc2ccc(S(=O)(=O)N3CCOCC3)cc2)c(OC)c1`: the inhibition was -0.81% (inactive). For `Cc1[nH]n(-c2ccccc2)c(=O)c1C(=O)c1ccc(Cl)cc1`, the inhibition was 67.2% (inactive). `Cc1[nH]n(-c2ccccc2)c(=O)c1C(=O)c1ccccc1`: the inhibition is 1.23% (inactive). Regarding `COC(=O)CCSc1cc(NCCOC(C)=O)c([N+](=O)[O-])c2nonc12`, the inhibition was 27.1% (inactive). For `CCCSc1cc(NCCOC(C)=O)c([N+](=O)[O-])c2nonc12`, the inhibition was 14.4% (inactive).

On to `O=c1cc(CO)oc(C(Nc2ccccn2)c2cccc(F)c2)c1O` (stereo unspecified), for which the inhibition was -4.25% (inactive). Turning to `Cc1ccc(-n2ccnc2SCC(=O)c2c(N)n(C3CC3)c(=O)[nH]c2=O)cc1C`, the inhibition was -3.24% (inactive). Regarding `CC(OC(=O)CCC(=O)c1cccs1)C(=O)Nc1ccccc1[N+](=O)[O-]` (stereo unspecified), the inhibition was -1.97% (inactive). For the molecule `COc1ccc(OCCCC(=O)OC(C)C(=O)Nc2ccc(NC(C)=O)cc2)cc1` (stereo unspecified), the inhibition is -25.7% (inactive). As to `O=C(CC12CC3CC(CC(Br)(C3)C1)C2)Nc1cccc(S(=O)(=O)NC2=NCCC2)c1`, the inhibition was 7.59% (inactive). Turning to `CC(C)(C)NC(=S)N1CCn2cccc2C1c1cccnc1` (stereo unspecified), the inhibition was -4.33% (inactive). Consider `O=C(N/N=C/c1ccc2ncccc2c1)c1cccc([N+](=O)[O-])c1`, for which the inhibition is 10.3% (inactive). For `CCCCNC(=O)CSc1nc2cc3c(cc2c(=O)n1Cc1ccco1)OCO3`, the inhibition was -13% (inactive). On to `CCN1C(=O)/C(=C/c2ccc(N3CCCC3)cc2)NC1=S`, for which the inhibition is -3.08% (inactive). On to `COC(=O)COc1ccc(/C=C2/NC(=O)N(CC(=O)OC)C2=O)cc1`, for which the inhibition was 0.75% (inactive). As to `CN(CC(=O)Nc1c(Cl)cccc1Cl)C(=O)Cc1cccs1`, the inhibition is -16.5% (inactive). The result for `O=C(Nc1cccc(-c2nc3ccccc3s2)c1)c1cc(=O)c2ccccc2o1` reads 10.9% (inactive); that for `Cn1ncc([N+](=O)[O-])c1C(=O)Nc1cccc(Cl)c1`, -25.5% (inactive); that for `Cc1nc2c3ccccc3nc(NNC(=O)CCC(=O)N3CCC(C)CC3)n2n1`, -3.15% (inactive). With `Cc1nonc1OCCN1CCN(c2ccc([N+](=O)[O-])cc2)CC1`, the inhibition was 9.04% (inactive). `Cc1ccc(S(=O)(=O)Nc2ccc(C(N)=O)cc2)cc1[N+](=O)[O-]`: the inhibition is -1.5% (inactive). For `CCCNc1ccc(C(=O)OCC)cc1[N+](=O)[O-]`, the inhibition is -11.2% (inactive). Turning to `CCOC(=O)c1ccc(NC(C)=O)c([N+](=O)[O-])c1`, the inhibition is -9.36% (inactive).

On to `O=C(/C=C/c1ccccc1)N/C(=C/c1ccccc1)C(=O)Nc1cccc(C(=O)O)c1`, for which the inhibition was -8.21% (inactive). The result for `Nc1cc2c(cc1C(=O)c1ccc(Cl)cc1)OCCO2` reads 4.52% (inactive); that for `O=C(COc1ccc(Cl)cc1Cl)N/N=C/c1cccnc1`, -6.12% (inactive).

For the molecule `COc1cc(OC)cc(C(=O)Nc2ccc(N(C)C)c3ccccc23)c1`, the inhibition is 1.99% (inactive). Take `CN(C)c1ccc(NC(=O)c2ccncc2)c2ccccc12`: the inhibition was -1.45% (inactive).

Turning to `CCOC(=O)C1=C(C)Nc2nc(C)nn2C1c1ccc(C)cc1` (stereo unspecified), the inhibition is 5.22% (inactive). As to `CCCCN(CCCC)Cc1ccc(C(=O)NNC(=O)Nc2ccc(F)cc2)o1`, the inhibition was 4.32% (inactive). In the case of `Cc1ccc(S(=O)(=O)NC(CC(C)C)C(=O)N2CCCC2)cc1` (stereo unspecified), the inhibition is -3.51% (inactive). The result for `CC(=O)Nc1ccc(S(=O)(=O)N[C@@H](C)C(=O)N2CCN(C/C=C/c3ccccc3)CC2)cc1` reads -13.2% (inactive); that for `COc1ccc(-c2ccc(-c3nnn(CC(C)=O)n3)cc2)cc1`, 12.6% (inactive); that for `COc1cccc(CN(C)C(=O)C(CCSC)NS(=O)(=O)c2ccc3c(c2)OCCO3)c1OC` (stereo unspecified), -2% (inactive).

Regarding `CCCCn1cnc2c(oc3nc4c(cc32)CCCC4)c1=O`, the inhibition was 5.81% (inactive).

As to `Oc1ccc2ccccc2c1/C=N/c1nccs1`, the inhibition is 0.82% (inactive). The result for `Oc1ccc2ccccc2c1N=Nc1ccccc1F` reads -3.05% (inactive). In the case of `CCOC(=O)c1sc(NC(=O)C(OC(C)=O)c2ccccc2)nc1C` (stereo unspecified) it was -4.59% (inactive). With `COc1ccc(OC)c(C(O)C2CCCCN2)c1` (stereo unspecified), the inhibition was 0.57% (inactive). `O=C(O)c1cc(C(F)(F)F)nc2c(C(F)(F)F)cccc12`: the inhibition was -3.33% (inactive). `Cc1sc2nc(-c3ccc(Br)cc3)oc(=O)c2c1C`: the inhibition was 7.29% (inactive).

For `O=C1[C@@H]2Cc3c([nH]c4ccccc34)CN2C(=O)CN1CCCCCO`, the inhibition was -3.43% (inactive). On to `c1ccc(Nc2ccccc2Nc2ccccn2)nc1`, for which the inhibition was -3.39% (inactive). In the case of `c1ccc(Nc2ccccn2)nc1`, the inhibition was 4.45% (inactive). Take `O=C(NC1CCS(=O)(=O)C1)/C(=C/c1ccco1)NC(=O)c1ccccc1` (stereo unspecified): the inhibition was -0.22% (inactive). The result for `CCC[C@H](N[C@@H](CCC)[C@H](O)c1ccccc1)[C@H](O)c1ccccc1` reads -2.74% (inactive). In the case of `O=C(Nc1ccc(F)cc1)c1ccc(S(=O)(=O)NCC2CCCO2)cc1` (stereo unspecified) it was 0.17% (inactive); in that of `Cc1ccc(OCCNC(=O)CCNS(=O)(=O)c2ccc3ccccc3c2)cc1`, 1.14% (inactive); in that of `Cc1nn(C)c(C)c1NC(=O)c1cc2nc(-c3ccco3)cc(C(F)(F)F)n2n1`, -8.4% (inactive). As for `O=C(Nc1cnn(Cc2ccccc2)c1)c1cc2nc(-c3ccco3)cc(C(F)(F)F)n2n1`, the inhibition was 1.16% (inactive).

For the molecule `COCCCN1C(=O)c2ccc(C(=O)NCCc3ccccc3)cc2C1=O`, the inhibition was 0.01% (inactive).
